This is an account of results in PubChem BioAssay.

The subject of assay [1] is Wnt5a (protein binding on small-molecule microarray). The assay is described as follows: Wnt5a binders on small-molecule microarray, primary screen, biophysical, 635/667 nm fluorescence (AID 1142).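 Further: fluorescence read at 667 nm with signal to noise per printed feature.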 As to conditions: 635 nm fluorescence, higher = more signal.
The nature of assay [2]: cell viability in Huh7 cells, primary screen, cytotoxicity control for HCV replication inhibitor project, CellTiter-Glo luminescence, basal, 48 h (AID 1143).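 Further: Huh7 hepatoma cells carrying a hepatitis C replication reporter with no stimulus; test concentration not given here.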 As to conditions: Huh7 HCV replicon, higher = more signal, called active from +8 up or from −8 down.
Assay [3] can be described thus: P. aeruginosa biofilm formation inhibitors, primary screen, PAO1 strain, BacTiter-Glo luminescence, LB-PBS (AID 1144). As to conditions: 12 h, higher = more signal.
A short description of assay [4]: CREB reporter modulators without forskolin, primary screen, cell-based, PC12, CRE-LacZ reporter, unstimulated (AID 1145). To be noted: no forskolin, luminescence, 4.5 h, higher = more signal, called active from +8 up or from −8 down.
A short description of assay [5]: CREB reporter modulators under forskolin, primary screen, cell-based, PC12, CRE-LacZ reporter, forskolin-stimulated (AID 1146).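 Further: PC12 cells with 6xCRE LacZ reporter stimulated by forskolin 10 µM; beta-galactosidase reporter signal reflecting CREB driven transcription.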 As to conditions: luminescence, 4.5 h, higher = more signal, called active from +8 up or from −8 down.
In assay [6] the target is Streptavidin (Streptomyces avidinii) (UniProt P22629). The assay is described as follows: streptavidin binders on small-molecule microarray, primary screen, artefact control for SMM compound annotation, biophysical, 635/667 nm fluorescence (AID 1147).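 Further: signal reflects streptavidin binding to arrayed compounds as a control protein.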 As to conditions: streptavidin binding, higher = more signal.
Sequence of Streptavidin (Streptomyces avidinii) (P22629 whole entry, looked up): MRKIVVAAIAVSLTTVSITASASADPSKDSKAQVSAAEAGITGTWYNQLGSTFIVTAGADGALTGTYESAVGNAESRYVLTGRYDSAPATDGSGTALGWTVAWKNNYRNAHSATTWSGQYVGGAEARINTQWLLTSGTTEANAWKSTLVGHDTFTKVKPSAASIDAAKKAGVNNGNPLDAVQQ
Assay [7] can be described thus: small-molecule binders of probe aInhba, primary screen, biochemical, small-molecule microarray, 635/667 nm fluorescence (AID 1148).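 Further: score merges 667nm spot fluorescence with signal-to-noise for antibody binding to printed compounds.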 As to conditions: higher = more signal.
Assay [8] addresses Torsin-1A (Homo sapiens) (UniProt O14656). Kind of assay: torsin A binders from cell lysate, primary screen, small-molecule microarray, wild-type, 635/667 nm (AID 1149). As to conditions: COS7 hTOR1A-WT lysate, 635 nm fluorescence, higher = more signal.
For assay [9] the target is unchanged. The assay is described as follows: small-molecule binders of mutant TOR1A in lysate, primary screen, cell lysate, small-molecule microarray, COS7 lysate, 635/667 nm fluorescence (AID 1150).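 Further: score pools 667 nm emission and signal to noise measuring lysate protein binding.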 To be noted: COS7 hTOR1A mutant lysate, 635 nm fluorescence, higher = more signal.
The subject of assay [10] is Sonic hedgehog protein (Shh). The assay is described as follows: small-molecule binders of Shh protein, primary screen, biochemical, small-molecule microarray, 635/667 nm fluorescence (AID 1151).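 Further: Shh protein binding to compounds spotted on small-molecule microarray slides; score combines spot fluorescence intensity with signal-to-noise across triplicate slides.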 As to conditions: small-molecule microarray binding, 635 nm fluorescence; higher = more signal.
The nature of assay [11]: E. coli DRC41 culture turbidity changes, primary screen, E. coli filamentation inducer project, strain DRC41, OD650, 48 h (AID 1152).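 Further: E. coli MC1000 strain DRC41 lacking acrAB efflux pump and sulA.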 As to conditions: E. coli DRC41 (acrAB sulA), higher = more signal, called active from +8 up or from −8 down.
Assay [12] is described as follows: small-molecule binders of probe aLefty1, primary screen, biochemical, small-molecule microarray, 635/667 nm fluorescence (AID 1153).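 Further: score merges spot fluorescence with signal-to-noise ratio from the scanned slide images.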 As to conditions: higher = more signal.
A short description of assay [13]: PSAC antagonists in infected red cells, primary screen, cell-based, P. falciparum Indochina, OD700, 1 h (AID 1154). As to conditions: P. falciparum Indochina infected RBC osmotic lysis, higher = more signal, called active from +8 up or from −8 down.
Assay [14] in a line: PSAC antagonists in infected red cells, primary screen, cell-based, P. falciparum Indochina, OD700, 2 h (AID 1155).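 Further: lysis reports solute entry through the parasite surface anion channel PSAC; channel blockers reduce lysis of infected cells.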 As to conditions: P. falciparum Indochina infected erythrocytes, osmotic lysis OD700; higher = more signal, called active from +8 up or from −8 down.
The nature of assay [15]: osmotic lysis modulators in infected erythrocytes, primary screen, PSAC antagonist project, cell-based, P. falciparum Indochina, OD700, 3 h (AID 1156). As to conditions: higher = more signal, called active from +8 up or from −8 down.
A short description of assay [16]: PSAC antagonists in infected red cells, primary screen, cell-based, P. falciparum Indochina, OD700, 18 h (AID 1157). As to conditions: P. falciparum Indochina infected erythrocytes, osmotic lysis OD700, 18 h; higher = more signal, called active from +8 up or from −8 down.
A short description of assay [17]: modulators of S6 phosphorylation in cells, primary screen, cell-based, A549, cytoblot, luminescence, serum-stimulated (AID 1158).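 Further: serum-stimulated A549 lung adenocarcinoma cells; signal is phosphorylated S6 detected by cytoblot immunostaining with HRP secondary.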 As to conditions: A549 phospho-S6 cytoblot, 5 h, higher = more signal.
Assay [18] deals with NADPH oxidase 2 (Homo sapiens) (UniProt P04839). The assay is described as follows: NOX2-dependent H2O2 signal modulators, primary screen, NOX inhibitor project, cell-based, HEK293-NOX2, PMA-stimulated, Amplex Red fluorescence (AID 1159). Further: test concentration not given here. As to conditions: 45 min, higher = more signal, called active from +8 up or from −8 down.
Sequence of NADPH oxidase 2 (Homo sapiens) (P04839 whole entry, looked up): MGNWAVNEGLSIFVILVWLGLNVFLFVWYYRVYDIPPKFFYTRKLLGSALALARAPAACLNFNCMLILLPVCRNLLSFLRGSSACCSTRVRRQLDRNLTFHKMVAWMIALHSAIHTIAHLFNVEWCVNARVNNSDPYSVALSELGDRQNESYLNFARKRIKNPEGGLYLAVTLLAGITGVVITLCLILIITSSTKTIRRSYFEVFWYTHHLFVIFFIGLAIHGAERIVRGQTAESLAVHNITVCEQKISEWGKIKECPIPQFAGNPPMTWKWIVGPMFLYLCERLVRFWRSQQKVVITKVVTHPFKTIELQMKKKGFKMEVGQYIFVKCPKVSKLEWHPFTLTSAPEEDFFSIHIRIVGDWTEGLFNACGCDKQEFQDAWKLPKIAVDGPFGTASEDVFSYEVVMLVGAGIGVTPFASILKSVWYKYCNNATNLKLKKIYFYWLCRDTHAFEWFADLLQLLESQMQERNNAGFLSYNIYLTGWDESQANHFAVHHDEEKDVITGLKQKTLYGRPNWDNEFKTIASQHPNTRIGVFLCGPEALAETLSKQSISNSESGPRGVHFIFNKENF
The target in assay [19] is NADPH oxidase 4 (Homo sapiens) (UniProt Q9NPH5). Kind of assay: NOX4-dependent H2O2 signal modulators, primary screen, NOX inhibitor project, cell-based, HEK293-NOX4, tetracycline-induced, Amplex Red fluorescence (AID 1160). To be noted: 45 min, higher = more signal, called active from +8 up or from −8 down.
Sequence of NADPH oxidase 4 (Homo sapiens) (Q9NPH5 whole entry, looked up): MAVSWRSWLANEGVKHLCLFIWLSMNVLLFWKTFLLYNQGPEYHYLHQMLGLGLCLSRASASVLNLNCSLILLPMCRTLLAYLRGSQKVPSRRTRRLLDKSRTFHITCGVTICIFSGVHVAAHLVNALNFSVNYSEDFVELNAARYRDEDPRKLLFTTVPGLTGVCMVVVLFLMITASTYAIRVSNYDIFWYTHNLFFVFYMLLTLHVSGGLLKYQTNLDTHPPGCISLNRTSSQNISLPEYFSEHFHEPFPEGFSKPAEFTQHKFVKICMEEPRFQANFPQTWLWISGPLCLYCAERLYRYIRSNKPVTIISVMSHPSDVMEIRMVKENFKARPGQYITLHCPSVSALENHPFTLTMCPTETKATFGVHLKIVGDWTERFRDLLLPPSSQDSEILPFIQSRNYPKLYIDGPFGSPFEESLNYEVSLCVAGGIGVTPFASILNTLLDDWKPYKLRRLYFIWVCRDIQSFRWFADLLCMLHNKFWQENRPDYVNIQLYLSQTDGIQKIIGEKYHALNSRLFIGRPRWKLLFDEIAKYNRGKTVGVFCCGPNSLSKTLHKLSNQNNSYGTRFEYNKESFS
Assay [20] concerns the target NADPH oxidase 5 (Homo sapiens) (UniProt Q96PH1). Kind of assay: NOX5-dependent H2O2 signal modulators, primary screen, NOX inhibitor project, cell-based, HEK293-NOX5, Amplex Red fluorescence (AID 1161). As to conditions: HEK293-NOX5, ionomycin, 45 min, higher = more signal.

Activity calls are given as the source filed them. Unless noted, how the calls were made is not given here.

Sequence of NADPH oxidase 5 (Homo sapiens) (Q96PH1 whole entry, looked up): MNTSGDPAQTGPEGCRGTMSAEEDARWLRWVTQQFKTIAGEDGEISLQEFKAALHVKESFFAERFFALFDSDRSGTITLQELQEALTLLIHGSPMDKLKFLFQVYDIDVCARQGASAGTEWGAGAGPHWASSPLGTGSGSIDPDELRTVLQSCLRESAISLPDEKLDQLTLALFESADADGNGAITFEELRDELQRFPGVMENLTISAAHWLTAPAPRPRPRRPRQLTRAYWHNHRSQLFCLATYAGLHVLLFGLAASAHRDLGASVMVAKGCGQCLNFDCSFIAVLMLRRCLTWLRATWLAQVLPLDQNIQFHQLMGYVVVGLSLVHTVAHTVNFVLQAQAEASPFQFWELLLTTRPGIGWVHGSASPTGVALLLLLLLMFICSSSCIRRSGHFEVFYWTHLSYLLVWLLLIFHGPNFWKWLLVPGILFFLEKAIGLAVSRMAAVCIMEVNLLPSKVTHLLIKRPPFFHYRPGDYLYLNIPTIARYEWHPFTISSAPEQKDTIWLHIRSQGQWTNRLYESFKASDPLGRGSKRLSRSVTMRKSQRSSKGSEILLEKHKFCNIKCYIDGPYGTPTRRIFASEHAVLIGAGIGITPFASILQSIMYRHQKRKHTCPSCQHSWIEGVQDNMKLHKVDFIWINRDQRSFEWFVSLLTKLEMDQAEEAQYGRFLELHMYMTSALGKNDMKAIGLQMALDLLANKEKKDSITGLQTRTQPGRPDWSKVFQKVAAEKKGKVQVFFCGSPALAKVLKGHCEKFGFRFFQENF
Sequence of Torsin-1A (Homo sapiens) (O14656 whole entry, looked up): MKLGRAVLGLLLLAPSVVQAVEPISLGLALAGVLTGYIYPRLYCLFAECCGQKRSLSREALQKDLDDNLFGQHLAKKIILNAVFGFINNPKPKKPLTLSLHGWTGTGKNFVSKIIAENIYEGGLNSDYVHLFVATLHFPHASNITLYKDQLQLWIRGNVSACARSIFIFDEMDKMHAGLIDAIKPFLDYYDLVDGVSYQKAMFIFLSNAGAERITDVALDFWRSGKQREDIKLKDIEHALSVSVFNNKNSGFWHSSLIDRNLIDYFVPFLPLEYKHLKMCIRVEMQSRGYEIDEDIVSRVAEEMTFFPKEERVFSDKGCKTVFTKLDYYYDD

As for `C=CCNC(=O)[C@@H]1[C@H]2C(=O)O[C@H](c3ccccc3)[C@H](c3ccccc3)N2[C@H](c2ccc(OCCO)cc2)[C@@]12C(=O)N(C(=O)OCCOC)c1ccccc12`, the composite z-score in assay [1] is 0.538; in [6], -0.154; in assay [7], 0.138; with Torsin-1A (Homo sapiens) [8], 0.72; with Torsin-1A (Homo sapiens) [9] it was 0.281; in [10] it was 0.957. In [12], this molecule returned a composite z-score of 0.258. Also, the z-score in assay [2] was -1.32 (inactive); in assay [3] it was -0.328 (inactive); in assay [4], 0.712 (inactive); in [5], -0.477 (inactive); in [11] it was 0.127 (inactive); in assay [13] it was 3.15 (inactive). For the same molecule, the z-score was 1.27 (inactive) in [14]; -0.947 (inactive) in assay [15]; 0.442 (inactive) in assay [16]; -0.296 in assay [17]; 0.406 (inactive) in assay [18]; 0.789 (inactive) in assay [19]. Also, the z-score in [20] is -0.0693.
Consider `OCCCc1cc[n+](Cc2cc3c(cc2Br)OCO3)cc1`, for which the composite z-score was -0.265 in assay [1]; -0.838 in [6]; -0.209 in assay [7]; -1.27 with Torsin-1A (Homo sapiens) [8]; -0.561 in the assay with Torsin-1A (Homo sapiens) [9]; -0.508 in assay [10]. The molecule further returned a composite z-score in [12] of 0.0191. Moreover, the z-score was -0.633 (inactive) in assay [2]; 0.0177 (inactive) in assay [3]; -0.374 (inactive) in [4]; -0.121 (inactive) in assay [5]; 0.855 (inactive) in [11]; -0.103 (inactive) in [13]. In addition, the z-score in [14] is 0.0608 (inactive); in assay [15] it was -0.895 (inactive); in assay [16], -0.237 (inactive); in [17], -0.132; in assay [18], -0.0452 (inactive); in [19], 0.27 (inactive). Further, in [20], the z-score is -0.112.
As to `C=CCN1C(=O)[C@@]2(O[C@@H](CCO)[C@H]([Si](C)(C)c3ccc(OC)cc3)[C@H]2C)c2cc(N3CCCCC3=O)ccc21`, the composite z-score in [1] turned out to be 0.282; in assay [6] it was 0.732; in [7] it was 0.0471; with Torsin-1A (Homo sapiens) [8], 0.683; with Torsin-1A (Homo sapiens) [9], 0.417; in assay [10] it was 1.6. Also, the composite z-score in assay [12] was determined as 0.102. For the same molecule, the z-score was -5.3 (inactive) in assay [2]; -0.0131 (inactive) in assay [3]; 13.6 (active) in assay [4]; -0.639 (inactive) in [5]; 0.424 (inactive) in assay [11]; 23.8 (active) in [13]. Besides, the z-score was 7.85 (inactive) in assay [14]; -0.302 (inactive) in [15]; 1.9 (inactive) in [16]; 1.44 in [17]; -1.63 (inactive) in [18]; -0.258 (inactive) in assay [19]. In assay [20], this molecule gave a z-score of -0.607.
On to `COc1ccc(CCNC(=O)[C@@H]2c3ccccc3C(=O)N(C(C)C)[C@H]2c2ccc(CO)cc2)cc1`, for which the composite z-score in assay [1] is -0.234; in assay [6], -0.896; in assay [7], -0.253; with Torsin-1A (Homo sapiens) [8], 0.123; in the assay with Torsin-1A (Homo sapiens) [9], 0.0739; in [10], -0.937. The same molecule gave a composite z-score in assay [12] of -0.27. Also, the z-score is 0.172 (inactive) in assay [2]; 0.948 (inactive) in assay [3]; 0.351 (inactive) in assay [4]; -0.859 (inactive) in assay [5]; 1.73 (inactive) in [11]; 3.24 (inactive) in assay [13]. Moreover, the z-score in assay [14] is 0.785 (inactive); in [15], 1.3 (inactive); in assay [16], 0.376 (inactive); in [17] it was 0.307; in assay [18], -0.219 (inactive); in assay [19] it was 0.821 (inactive). Also, the z-score in assay [20] is 0.338.
Regarding `CC[C@@H](O[Si](C#C[Si](C(C)C)(C(C)C)C(C)C)(C(C)C)C(C)C)c1cn([C@H](CO)Cc2ccccc2)nn1`, the composite z-score in assay [1] was -0.142; in [6] it was 0.391; in assay [7], 0.0104; in the assay with Torsin-1A (Homo sapiens) [8], 0.0922; with Torsin-1A (Homo sapiens) [9] it was -0.209; in [10], 1.24. In [12], this molecule gave a composite z-score of -0.0094. Moreover, the z-score was 0.0926 (inactive) in assay [2]; -0.805 (inactive) in [3]; -0.607 (inactive) in assay [4]; -0.038 (inactive) in assay [5]; 0.922 (inactive) in [11]; 0.355 (inactive) in [13]. In addition, the z-score in assay [14] was 0.49 (inactive); in [15], -0.68 (inactive); in assay [16] it was 0.0878 (inactive); in assay [17], -0.116; in [18], -0.69 (inactive); in assay [19], 0.408 (inactive). The z-score in assay [20] is -0.133.
